SMILES strings stand for the structures. The campaign covered roughly 300,000 compounds. About 37,000 (12%) were called active. The sample holds actives, similar compounds and a random draw of the others, so the mix is not that of the screen. A number with no mark means an inactive call. Rule as the data show it: active = max response mostly above about 13% (no sharp cut-off); inactive = mostly below about 14%.

The nature of the assay: Cycloheximide Counterscreen for Small Molecule Inhibitors of Shiga Toxin. Also: read at 38.3 µM for the half of the compounds with a filed dose; 0% is about no effect. Particulars: cell reporter, cycloheximide protein synthesis inhibition counterscreen; stronger effect = higher value.
Turning to `Cc1ccc(NC(=O)Cc2nnc(SCC(=O)Nc3nncs3)n2C)cc1`, the max response is -3.09%.
As for `O=C(CSc1nc2ccccc2o1)N1CCN(c2ccccc2)CC1`, the max response was -3.14%.
On to `O=C(CCN1CCN(C/C=C/c2ccccc2)CC1)Nc1ccccc1Cl`, for which the max response was -2.77%.
Regarding `O=C(CSc1nnnn1C1CCCC1)Nc1ccc2c(c1)OCCO2`, the max response was 20.7% (active).
As for `O=C(COC(=O)/C=C/c1cccs1)NC1CCCCC1`, the max response is -0.796%.
Turning to `O=C(NCC1COc2ccccc2O1)C1(c2ccccc2)CCCC1` (stereo not drawn), the max response was -2.77%.
Turning to `CCOC(=O)c1c(Cc2ccc(Cl)cc2)c[nH]c1C`, the max response was 26.8% (active).
Consider `COc1cccc(/C=N/NC(=O)c2[nH]nc3c2CCc2ccccc2-3)c1O`, for which the max response was 6.14%.
With `Cc1ccc(Nc2nc(N)nc(CSc3nnc(C)s3)n2)cc1`, the max response is 34.9% (active).
As for `Cc1ccc(O)c(/C=N/NC(=O)COc2ccc3c(C)cc(=O)oc3c2)c1`, the max response was -8.1%.
As for `C=CCn1cc(Cl)cc(C(=O)Nc2ccccc2)c1=O`, the figure is 14.1% (active); as for `Cc1cccc(-n2c(O)c(C=NC34CN5CN(CN(C5)C3)C4)c(=O)[nH]c2=O)c1`, 8.1%.
As for `Cn1c(=O)c2c(nc(OCc3cccnc3)n2Cc2ccccc2)n(C)c1=O`, the max response is 14.9% (active).
For the compound `COc1ccc(-c2n[nH]c(C)c2-c2ccccc2OC)c(O)c1`, the max response was -4.33%.
`O=C(c1cccs1)N1CCCC(c2nc(-c3ccc(F)cc3)no2)C1` (stereo not drawn): the max response was 26.6% (active).
Consider `Cn1c(SCC(=O)N/N=C/c2ccc(O)c(O)c2)nc2ccccc21`, for which the max response is -3.26%.
Consider `CCC1CCCCN1C(=O)CSc1nc2c(c(=O)n1C)SC(C)C2` (stereo not drawn), for which the max response was 0.908%.
Turning to `Cc1ccc2oc(C(=O)N3CCN(C)C[C@@H]3C(C)C)c(C)c2c1`, the max response is 22.3% (active).
Take `CN(C)CCCNC(=O)c1ccc2[nH]c3ccccc3c2c1`: the max response was -1.73%.
For the compound `COc1ccccc1/C=C1\SC(=O)N(CCC(=O)N(C)C2CCS(=O)(=O)C2)C1=O` (stereo not drawn), the max response is 7.79%.
As for `CCCOc1ccc(C(=O)C(CCC(CNCC)C(=O)c2ccc(OCCC)cc2)CNCC)cc1` (stereo not drawn), the max response is -10%.
Turning to `COC1=C(N2CCOCC2)C(=O)c2ccccc2C1=O`, the max response is 0.793%.
For the compound `CN(C)/C(CN1CCCCC1)=C1\N=C(c2ccccc2)OC1=O`, the max response was -3.11%.
As to `CCCCNC(=O)CCNC(=O)c1ccc(C(C)(C)C)cc1`, the max response is 5.17%.
Turning to `O=C(Cc1cccc2ccccc12)NCCC1=CCCCC1`, the max response was -2.35%.
With `Cc1ccc(SCC(=O)Nc2ncc(C)s2)cc1` the figure was 25% (active); with `CC(=O)N1c2ccc(S(=O)(=O)N3CCCC(C(=O)Nc4cccc(Cl)c4)C3)cc2CC1C` (stereo not drawn), -3.38%; with `CN(C)S(=O)(=O)c1ccc(C(=O)NCCN=C2NS(=O)(=O)c3ccccc32)cc1`, -3.08%.
`O=C(CCc1nnc2ccc(NCc3ccccc3Cl)nn12)NCC1CCN(C2CCCC2)C1` (stereo not drawn): the max response was -4.64%.
Turning to `Cc1cc(C)c2nc3nc(C)cc(C)c3c(N)c2c1`, the max response was 15.1% (active).
Regarding `Cc1ccc(-c2noc(CSc3nnnn3-c3ccccc3)n2)cc1`, the max response was 17.8% (active).
Consider `CCCSc1nc2sc3c(c2c(=O)n1-c1ccc(OC)cc1)CCN(C)C3`, for which the max response was 0.929%.
With `COc1ccccc1Oc1ccc(S(=O)(=O)Nc2cccnc2)cc1`, the max response was -1.76%.
As for `CN(Cc1ccccc1)C(=O)COC(=O)c1ccccc1Nc1ccccc1`, the max response was -1.45%.
As for `C/C(=N\NC(=O)c1ccc2ccccc2c1)c1cccnc1`, the figure is 34.4% (active).
In the case of `CSCCNCc1cn(-c2ccc(F)cc2F)nc1-c1ccccc1C`, the max response was -0.8%.
As to `Cc1nn(CC(=O)Nc2ccc3c(c2)nc(CN2CCCCC2)n3C)c(=O)c2ccccc12`, the max response was 9.68%.
Consider `Cc1cccc(C(=O)N2CCCC(Nc3ccc(C(C)C)cc3)C2)n1` (stereo not drawn), for which the max response was 17.8%.
With `COC(=O)c1ccc(CSc2nc3cc(Cl)ccc3o2)cc1` the figure was -2.59%; with `COc1ccc(-c2c(C)cc3oc(=O)cc(-c4ccccc4)c3c2C)cc1C=O`, 19.9%; with `O=C(NC1CCCCC1)c1cc(C2CC2)on1`, 40.8% (active).
With `Cc1c(C(=O)N2CCOCC2)[nH]c2ccc(OCc3ccccc3)cc12`, the max response is 0.995%.
On to `C=CCN(CC=C)C(=O)Nc1ccc(OCC)cc1`, for which the max response was 12.5%.
With `NS(=O)(=O)c1ccc(NC(=O)COC(=O)c2ccco2)cc1` the figure was -1.96%.
Take `Cc1ccccc1/[N+]([O-])=C/c1ccncc1`: the max response is 9.27%.
For `CCC1(CC)C(=O)C2=C3C1[C@H](C(=O)OC)C=C(C(=O)OC)C[C@H]3[C@H]1C(=O)N(Cc3ccccc3)C(=O)[C@H]1[C@H]2C` (stereo partly drawn), the max response was -3.02%.
As for `O=C(CCC(=O)N1CCCC1)Nc1ccc([N+](=O)[O-])cc1`, the figure is -2.89%; as for `COC(=O)/C=C\C(=O)Nc1cccc([N+](=O)[O-])c1`, 58% (active).
Take `CC(C)CC(=O)NC(=S)NCc1ccccc1`: the max response was 3.76%.
In the case of `COc1cc(/C=C(/NC(=O)c2ccccc2)C(=O)Nc2cccc(O)c2)c([N+](=O)[O-])cc1OC`, the max response is -3.43%.
For `CCOC(=O)c1ccc(NC(=S)Nc2cc(C)cc(C)n2)cc1`, the max response was -2.45%.
Take `Cc1ccc(C(=O)c2ccc(N3CCN(C)CC3)c([N+](=O)[O-])c2)cc1`: the max response was 18.7% (active).
With `CN(Cc1ccccc1)C(=O)C1CCCN(c2ncnc3c2nc2n3CCCCC2)C1` (stereo not drawn) the figure was -3.17%.
As for `C(=N\n1cnnc1)/c1cccnc1`, the figure is 0.339%.
On to `O=C(Nc1c(-c2ccccc2)nc2c(Br)cc(Br)cn12)c1ccco1`, for which the max response is 14.7%.
Consider `COc1ccc(CCNCc2c(-c3ccccc3)n(C)c3ccccc23)cc1`, for which the max response was -3.43%.
For the compound `O=C(NCc1ccco1)/C(=C\c1cccc([N+](=O)[O-])c1)NC(=O)c1ccco1`, the max response was -3.43%.
As for `C=CCc1cc(C)ccc1OCCCn1ccnc1`, the figure is -0.408%; as for `COc1ccc(NC(=S)N2CCC(NC(=O)c3cccc(F)c3)CC2)cc1`, -5.6%.
In the case of `CC(=O)Nc1ccc(CC#N)cc1`, the max response was -2.61%.
In the case of `CC(NC(=O)COC(=O)C1CCN(S(=O)(=O)c2ccccc2C(F)(F)F)CC1)c1ccccc1` (stereo not drawn), the max response was -0.765%.
As for `CCCCN(CC)C(=S)Nc1ccc2nc3n(c(=O)c2c1)CCCCC3`, the max response is -3.24%.
With `O=C(CCN1C(=O)c2ccccc2C1=O)Nc1cccc(F)c1` the figure was -3.51%.
With `CCOc1ccc2cc(C#N)c(SCC(=O)OC)nc2c1` the figure was 26.6% (active); with `COc1ccc(NC(=O)C(C)N2c3cccc4cccc(c34)S2(=O)=O)c(OC)c1` (stereo not drawn), -5.29%.
With `COc1ccccc1NC(=O)C1=C(C)NC(=O)NC1c1ccc(C)s1` (stereo not drawn) the figure was -3.68%; with `CN(C)c1nc(N)nc(CSc2ccccn2)n1`, 21.5% (active).
For `Cc1ccc(C(=O)N/C(=C\c2ccc(F)cc2)C(=O)NCCN2CCOCC2)cc1`, the max response was -2.99%.
With `COc1ccccc1NC1=NC(c2ccc(Cl)cc2)N=C(N)N1` (stereo not drawn), the max response was 2.63%.
Regarding `CN(C)c1nc(-c2cccnc2)nc(-c2ccc(Cl)cc2)c1C#N`, the max response is -4.98%.
Regarding `COc1ccccc1CN1CCNC(=O)C1CC(=O)N(C)CC1CCOCC1` (stereo not drawn), the max response was -1.38%.
Turning to `COc1ccc(CS(=O)/C(Cl)=C(/Cl)C(=O)Nc2ccc(OC)nc2)cc1` (stereo not drawn), the max response is -16.6%.
For the compound `Cn1c(=O)n(C)c2cc(S(=O)(=O)N3CCCc4ccccc43)ccc21`, the max response is -0.606%.
For `O=C(Cc1ccccc1)n1nc(-c2ccccc2)nc1NCc1ccco1`, the max response was 15.3% (active).
As for `O=C(NCc1ccncc1)C1CCN(C(=O)c2cccc(Cl)c2)CC1`, the max response was -4.47%.
For `CCCc1cc(=O)n2[nH]c(C)c(-c3ccc(Cl)cc3)c2n1`, the max response is -2.56%.
Regarding `CCc1ccccc1N(CC(=O)NCC1CCCO1)C(=O)CCC(=O)Nc1nccs1` (stereo not drawn), the max response is -4.73%.
In the case of `COc1ccc(NC(=O)c2cc([N+](=O)[O-])ccc2NC(=O)CNC2CCCCC2C)c(OC)c1` (stereo not drawn), the max response was -4.84%.
Take `CN(C)c1ccnc(Nc2ccc(F)cc2)c1C#N`: the max response was -1.37%.
Take `CCc1nnc(NS(=O)(=O)c2ccc(NC(=S)NC(=O)c3cccs3)cc2)s1`: the max response is 0.706%.
With `CCNc1nc(NCC)nc(N/N=C/c2ccc(O)c(OC)c2)n1` the figure was 7.49%; with `CCCCNC(=O)N1CCCC(N(C)CCc2ccc(OC)c(OC)c2)C1` (stereo not drawn), -0.786%.
With `CCCCc1ccc(NC(=O)NCc2cccnc2)cc1` the figure was 16%; with `O=C(CSc1nnc(-c2cccs2)n1-c1ccccc1)NCc1ccco1`, -2.76%; with `CCOC(=O)N1CCN(C(=O)COc2ccc(Cl)cc2C)CC1`, -3.61%.
As for `CCC(C)c1ccccc1NC(=O)CN(C)CC(=O)Nc1ccccc1SC` (stereo not drawn), the max response was -13.3%.
For `COc1cc(-c2cc(C(=O)OCC(=O)Nc3ccc4c(c3)OCO4)c3ccccc3n2)cc(OC)c1OC`, the max response was 4.65%.
Regarding `CCCN1Cc2cccc(C(=O)Nc3ccc(S(=O)(=O)N4CCCCCC4)cc3)c2C1=O`, the max response is -1.84%.
`CCOc1ccc(NC(=O)C/C(C)=N/NC(=O)Cc2cccs2)cc1`: the max response was 11.9%.
With `Cc1cc(CNC(=O)C2CCC(=O)N(CCc3ccc(Cl)cc3)C2)no1` (stereo not drawn) the figure was 0.258%.
As for `COc1ccc(C2=NS(=O)(=O)N(C)C(C(=O)N3CCCCC3)=C2)cc1`, the figure is 0.248%.
With `COc1cc2c(cc1OC)/C(=C/C(=O)c1ccc(NC(C)=O)cc1)NCC2` the figure was -5.05%; with `O=C1c2ccccc2C(=O)C1c1ccccc1F`, -5.87%.

The values are drawn from PubChem BioAssay AID2314 (National Center for Advancing Translational Sciences (NCATS), 2010).
